{"source": "PubChem BioAssay (NCI)", "note": "About 83,000 compounds went through this panel and 20% of them were active in at least one assay; those are over-represented in the sample as a whole.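 Single-concentration screen, 48 h exposure, 96-well plates. Endpoint: percent growth. Below 10 = active.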 Values without a mark were called inactive. Calls of active or inactive are those of the source.", "data": [{"system": "SNB-75 CNS", "experiment": "NCI-60 one-dose screen, 48 h (100 = growth as untreated, 0 = no growth, -100 = all killed)", "settings": "10 µM unless noted", "protocol": "Growth inhibition of the SNB-75 human tumor cell line is measured as a screen for anti-cancer activity. Cells are grown in 96 well plates and exposed to the test compound for 48 hours. Compounds are tested at a single concentration, which is 10^-5 M for most compounds. The reported endpoint is percent growth (GI% or GIPRCNT), where numbers from 0 - 100% represent growth inhibition, and numbers from -100% - 0 represent cell death. For example, a value of 40 represents 60% growth inhibition. A value of 0 means no net growth occurred over the course of the experiment. A value of -40 indicates 40% of cells at the beginning of the experiment died by the end of the experiment. A value of -100 means all cells are dead at the end of the experiment.\nNCI-60 Human Tumor Cell Lines Screen was performed using the standard one-dose NCI protocol, which is described in more detail at https://dtp.cancer.gov/discovery_development/nci-60/default.htm.\nCompounds with GIPRCNT values below 10 were considered active. Activity score was based on GIPRCNT using the following formula: […]\nScore is 0 for GIPRCNT values of 100 or above, 50 for GIPRCNT values of 0, and 100 for GIPRCNT values of -100.", "values": [{"compound": "CCCCCCC[C@@H](O)CC(=O)N[C@H](CCCCN)C(=O)N[C@H](Cc1c[nH]c2ccccc12)C(=O)NC(CCCCN)C(=O)N[C@H](CC(C)C)C(=O)N[C@H](Cc1ccccc1)C(=O)N[C@H](CCCCN)C(=O)N[C@H](CCCCN)C(=O)N[C@H](CC(C)C)C(=O)N1CCCC1C(=O)N[C@H](CCCCN)C(=O)N[C@H](Cc1ccccc1)C(=O)N[C@H](CC(C)C)C(=O)N[C@H](Cc1c[nH]cn1)C(=O)N[C@H](CC(C)C)C(=O)N[C@H](C)C(=O)N[C@H](CCCCN)C(=O)N[C@H](CCCCN)C(=O)N[C@H](Cc1ccccc1)C(=O)O", "note": "(stereo not given in full)", "growth": "-62.3% (active)"}, {"compound": "CCC(c1cccc(Br)c1)C(C(=O)O)c1ccc(OC)cc1", "note": "(stereo not given)", "growth": "96%"}, {"compound": "O=C(CCl)NCCNc1nccc(Nc2ccc(S(=O)(=O)Nc3ccccn3)cc2)n1", "growth": "32.5%"}, {"compound": "COc1ccc(-c2nc3sccn3c2-c2ccnc(NCCCNS(=O)(=O)c3ccc4ccccc4c3)n2)cc1", "growth": "85.5%"}, {"compound": "Cc1cc(-c2ccccc2)c(C)n1Cc1ccc(Cl)cc1", "growth": "38.5%"}, {"compound": "O=C(N/N=C/c1c(Cl)cccc1Cl)c1ccccc1Nc1ccnc(C(F)(F)F)c1", "growth": "62.8%"}, {"compound": "Cc1nc2scc(-c3ccccc3)n2c(=O)c1CCO", "growth": "71.6%"}, {"compound": "CCC(c1ccc(OC)cc1)C(CC)c1ccc(OCC[N+](C)(C)C)cc1", "note": "(stereo not given)", "growth": "40%"}, {"compound": "COc1cc2nc(SCc3cc(OC)c(OC)c(OC)c3)n(Cc3ccccc3)c(=O)c2cc1OC", "growth": "-16.6% (active)"}, {"compound": "COc1cccc(C2CC(=O)Nc3c2c(C)nn3-c2nc3ccccc3[nH]2)c1OC", "note": "(stereo not given)", "growth": "74.8%"}, {"compound": "Cc1cccc2cc(/C=C/C(=O)/C=C/c3ccc(Cl)cc3)c(=O)[nH]c12", "growth": "79.7%"}, {"compound": "COc1ccc2c(c1)NC(=O)CN2c1nc(C)nc2ccccc12", "growth": "41.8%"}, {"compound": "O=c1c2cccc3c(Nc4ccc(F)cc4)ccc(c32)c2nc3ccccc3n12", "growth": "70.8%"}, {"compound": "O=C1CCC(=O)N1Cc1ccccc1", "growth": "80.4%"}, {"compound": "O=C(Nc1cccc(C(F)(F)F)c1)Nc1ccc(OCc2nnc(-c3ccccc3)o2)c(F)c1", "growth": "19.2%"}, {"compound": "CCOC(=O)/C=C\\C(=O)NC(N)=O", "growth": "99.3%"}, {"compound": "CCSc1nnc(NC(=O)COc2ccc(Cl)cc2C)s1", "growth": "110%"}, {"compound": "O=C(NCCCN1CCN(CCCNC(=O)C2CCCCC2)CC1)C1CCCCC1", "growth": "88.7%"}, {"compound": "CN(C)c1nc(N)c(N=O)c(N)n1", "growth": "98.5%"}, {"compound": "CCN(CC)CCCC(C)N=c1cc(Nc2cc(=NC(C)CCCN(CC)CC)c3cc(OC)ccc3o2)oc2ccc(OC)cc12", "note": "(stereo not given)", "growth": "-90.8% (active)"}, {"compound": "COC(=O)CC/C(C)=N\\Nc1ccc([N+](=O)[O-])cc1", "growth": "91.5%"}, {"compound": "O=C(CN1CCN(c2cc3c(cc2F)c(=O)c(C(=O)O)cn3C2CC2)CC1)Nc1ccc(C(=O)/C=C/c2ccc(Cl)cc2)cc1", "growth": "84.8%"}, {"compound": "COc1ccc(-n2cnc3c(sc4ncc(Cl)cc43)c2=O)cc1", "growth": "90.3%"}, {"compound": "CSc1ccccc1C#C/C=C\\C#Cc1ccccc1N1CCCCC1=O", "growth": "118%"}, {"compound": "O=[N+]([O-])c1c(S(=O)(=O)O)cc2cc(S(=O)(=O)O)ccc2c1[N+](=O)[O-]", "growth": "98.1%"}, {"compound": "COC(=O)c1ccc(C)cc1", "growth": "89.2%"}, {"compound": "O=[N+]([O-])c1cccc(-c2cc(-c3cc(Br)ccc3O)[nH]n2)c1", "growth": "38.8%"}, {"compound": "CCO/C=N/NC(=O)c1ccncc1", "growth": "93.3%"}, {"compound": "O=C1c2ccccc2C(=O)c2c(N=Nc3sc(=O)[nH]c3S)cccc21", "growth": "112%"}, {"compound": "O=C(Nc1ccc(I)cc1)c1cccc([N+](=O)[O-])c1O", "growth": "41.2%"}, {"compound": "C=C1C(=O)O[C@H]2[C@H]1CC/C(Cn1cc(-c3ccccc3C(F)(F)F)nn1)=C\\CC[C@@]1(C)O[C@@H]21", "growth": "35.1%"}, {"compound": "O=S(=O)(NCCCNc1cc(-c2cn(-c3ccccc3)nc2-c2cccc(O)c2)ccn1)c1ccc(C(F)(F)F)cc1", "growth": "31.5%"}, {"compound": "O=C(NCCc1c[nH]c2ccccc12)C1Cc2ccccc2CN1C(=O)c1ccco1", "note": "(stereo not given)", "growth": "106%"}, {"compound": "CCn1cc(C(=O)O)c(=O)c2cc(F)c(N3CCN(S(=O)(=O)c4cccc5ccccc45)CC3)cc21", "growth": "14.1%"}, {"compound": "O=C(COc1ccccc1)N1N=C(c2ccc(Cl)cc2)CC1c1c[nH]c2ccccc12", "note": "(stereo not given)", "growth": "66.6%"}, {"compound": "COc1cc(C2C=C(C)N=C3SC=C(C)N32)cc(OC)c1OC", "note": "(stereo not given)", "growth": "24.6%"}, {"compound": "CN(C)CCCNC(=O)C(c1ccccc1)c1ccccc1", "growth": "94.5%"}, {"compound": "O=C(Cc1c(F)cccc1Cl)Nc1ccc(S(=O)(=O)Nc2ncccn2)cc1", "growth": "110%"}, {"compound": "O=c1[nH]c(CN2CCN(c3ccccc3F)CC2)nc2sc3c(c12)CCC3", "growth": "87.8%"}, {"compound": "O=C(CNc1ccc(Cl)cc1)Nc1ccc(-c2nc3ccccc3s2)cc1", "growth": "60.1%"}]}]}
